Compound activity from PubChem.
Hits are enriched below; roughly 2.3% of the tested compounds scored in any of these assays.
Akt phos inh – Akt phosphorylation inhibition; 0.32% of 360,000 active; Neuro2A IGF-stimulated pAkt S473 HTRF, 20 min; active compounds read low; activity change, % for hits at 50 µM; in the data active = activity change below about -80%; inconclusive = mostly about -51% to -80%; also: % is scaled to controls: 0 for no effect and ±100 for the full control effect
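Neuro2A cells (4,500/well, DMEM with 0.5% FBS) were treated with compound at a single 50 µM final concentration, stimulated with 6 nM IGF for 20 min at 37 °C, and lysed. Phospho-Akt Ser473 was read by HTRF as 665/615 ratio ×10^4.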
FUS suppressor – rescues growth of FUS-expressing yeast. 0.24% of 390,000 active. Potency, µM (doses to about 76.6 µM), hits mostly activators. S. cerevisiae FUS-expressing, growth rescue, OD600, 24 h;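 also: potency is read from the fitted curve at half-maximal effect; plate controls were DMSO vehicle for no effect and reference control for full effect; nearly all actives have a fitted effect of over 55% in size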
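Toxicity suppression screen in FUS-yeast. Cells induced with 2% galactose, starting OD 0.005, treated 24hr at 30C with compounds at multiple final concentrations; growth by OD600.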
aSyn rescue – inhibitors of alpha-synuclein toxicity in yeast; 0.14% of 370,000 active; Potency, µM (top dose mostly 46.1 µM), without a hit: top-dose growth rescue (activation), usual class: activators; AID 652106; Yeast expressing alpha-synuclein, growth rescue, BacTiter-Glo, 24 h; also: potency is read from the fitted curve at half-maximal effect; % of control where 0% means no effect; nearly all actives have a fitted effect of over 65% in size
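Screening used galactose-induced yeast with toxic alpha-synuclein levels, exposed to compound for 24 hr at 30 deg C. Cell growth, read with BacTiter-Glo luminescence, gave the measured signal.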
Abeta rescue – restores growth of yeast expressing A-beta42 peptide. yeast expressing A-beta42, growth rescue, OD600, 48 h; response scale: 0% DMSO, 100% iron-clioquinol control. Potency, µM (doses to about 46.1 µM), usual class: activators. 0.063% of 410,000 active; also: potency is read from the fitted curve at half-maximal effect; nearly all actives have a fitted effect of over 55% in size
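Yeast A-beta toxicity model in growth medium with pinned compounds, 48 h at 30 C; growth read as absorbance at 600 nm. Normalized to FeCl3/clioquinol equimolar mix (positive) and DMSO (negative).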
TDP-43 yeast inh – TDP-43 toxicity inhibition in yeast; AID 652104; 1.8% of 410,000 active; TDP-43 expressing yeast growth rescue, BacTiter-Glo, 24 h; Potency, µM (highest dose often 46.1 µM), for inactives: top-dose growth rescue (activation), usual class: activators; also: potency is read from the fitted curve at half-maximal effect; % of control where 0% means no effect; nearly all actives have a fitted effect of over 50% in size
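Cell-based yeast growth screen: TDP-43 expression induced in galactose, inoculum OD600=0.02 after raffinose pregrowth to mid-log. Read-out BacTiter-Glo luminescence at 24 hr, 30 deg C; inhibition of toxicity seen as signal increase.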
The depositor's hits bear a star; i = inactive; ? = inconclusive; · = no result shown; [ ] = another dose, or the depositor's remark. Unless noted, calls follow the shape of the dose curve; as a rule, active = well fitted curve in the direction sought with a large enough effect; inconclusive = small, poorly fitted or top-dose-only effect, or another doubt; inactive = no such curve, though single readings can be large; an effect the other way counts as inactive or inconclusive.

SMILES	Akt phos inh	FUS suppressor	aSyn rescue	Abeta rescue	TDP-43 yeast inh
Cc1ccc(CNC(=O)c2sc3ncnc(N(C)C4CCCCC4)c3c2C)cc1	·	i	·	i	?
CCOC(=O)c1c(N)sc2c(O)c(Br)ccc12	i	i	-21%	i	11µM*
Cn1c2ccccc2c2ncn(CCC3=CCCCC3)c(=O)c21	i	i	-4%	i	13µM*
COc1ccc(C(=S)N2CCN(c3ccccc3Cl)CC2)cc1OC	i	i	5%	i	11µM*
C/C=C/C=C/C(=O)OC(C)C(=O)Nc1cc([N+](=O)[O-])ccc1OC (centres undefined)	i	i	-1%	i	13µM*
Cc1scc(C(=O)N2CCN(c3ccc(Cl)cc3)CC2)c1C	i	i	7%	i	14µM*
COc1ccccc1N1CCN(C(=O)CNS(=O)(=O)c2ccc(Br)s2)CC1	i	i	18%	i	17%
CCOC(=O)C(C)Sc1nc2c(c(=O)[nH]c(=O)n2C)n1CCc1ccccc1 (centres undefined)	-103%*	i	1%	i	11%
CCOc1cc2c(cc1/C=C/C(=O)O)OC(C)C2 (centres undefined)	i	i	-10%	i	22µM*
Oc1ccc(Br)cc1C1C=C(c2ccc3c(c2)OCO3)NC(c2cccc(F)c2)N1 (centres undefined)	·	·	12%	·	·
COc1ccc(/C=C/C(=O)c2ccc(O)cc2)cc1	i	i	-8%	i	?
O=C(NCCc1ccc(Cl)cc1)c1nnc(Cc2ccc(Cl)cc2)o1	i	i	-6%	i	11%
Cc1ccc(C)c(NC(=O)c2cnc(N3CCCC3)nc2C)c1	·	i	·	i	14µM*
CCCCCCCCCCCCCCCCCC(=O)NCC(COP(=O)([O-])OCC[N+](C)(C)C)OCC (centres undefined)	·	·	-75%	·	·
O=C(NCc1ccccn1)C1CCCN(Cc2cnn(-c3ccccc3)c2-n2cccc2)C1 (centres undefined)	-98%*	i	-9%	i	-3%
CCOc1ccccc1-c1noc(CSc2nnc(-c3ccncc3)n2-c2ccc(F)cc2)n1	·	i	·	i	12%
CCN(CC)c1ccc(NC(=O)CSc2nc3ccccc3c(=O)n2-c2cc(S(=O)(=O)N(C)C)ccc2C)cc1	i	35µM*	-2%	i	-11%
CCc1ccc(-c2nc(-c3cc4ccccc4oc3=O)sc2C)cc1	·	i	·	i	0%
CC(C)(C)OC(=O)NCCCCCc1nnc(SCc2ccccc2)o1	i	i	0%	i	35µM*
Cc1nc2nc(SCC(=O)N(C)Cc3ccccc3)nn2c(C)c1Cc1ccccc1Cl	·	?	·	i	?
COCCNC(=O)c1ccccc1NC(=O)c1nsc2ccccc12	·	i	·	i	10%
Fc1ccc(-c2nc3ccc(Cl)cn3c2Cc2ccccc2)cc1	i	i	23%	i	35µM*
CC(=O)Oc1cc2c(c3ccccc13)CCC2=O	i	i	25%	i	?
CCOc1ccc2nc(N3CCN(C(=O)c4ccco4)CC3)sc2c1	·	i	·	i	?
CCOC(=O)c1cccc(NC(=O)c2cnc3ccccc3n2)c1	-96%*	i	-11%	i	?
SMILES	Akt phos inh	FUS suppressor	aSyn rescue	Abeta rescue	TDP-43 yeast inh
Nc1ccc2oc(=O)c3ccccc3c2c1	i	·	19%	i	13µM*
COc1ccc(Nc2nc(C)c(-c3ccccc3)s2)cc1	i	·	-18%	i	13µM*
Cc1ccc(CC(=O)NCc2nc(-c3cccc(C)c3)no2)cc1	·	i	·	i	18µM*
Cc1cccc(N2CC(C(=O)Nc3nnc(SCC(=O)N4CCOCC4)s3)CC2=O)c1 (centres undefined)	i	18µM*	-10%	i	-11%
COc1cccc(C(=O)Nc2cccc(NC(=O)c3ccc(Cl)cc3Cl)c2)c1	·	i	·	i	11µM*
CCOc1ccc2[nH]c(C)c(CN3CCN(C)CC3)c(=O)c2c1	·	i	·	i	-1%
CCOc1ccccc1-c1noc(CSc2nnc(-c3ccccc3)n2-c2ccc(OC)cc2)n1	·	i	·	i	22%
